SNCA expr inh: reduces expression of the alpha-synuclein gene. HEK-293 SNCA-luciferase knock-in, luminescence, 24 h. Potency, µM (highest dose often 57.2 µM), for the others: at the top dose activity change, negative = inhibition, usual class: inhibitors. 140,000 compounds, 0.17% hits;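 note: plate controls were DMSO cells for no effect and cell-free wells for full effect; nearly all actives have a fitted effect of over 45% in size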
FLuc inh: inhibitors of firefly (Photinus pyralis) luciferase; purified P. pyralis luciferase, luminescence, biochemical; 76,000 compounds, 2.5% hits; AID 1347043; Potency, µM (highest dose often 115 µM), actives largely listed as inhibitors; P08659; note: nearly all actives have a fitted effect of over 65% in size
Target sequence (P08659 whole entry, looked up): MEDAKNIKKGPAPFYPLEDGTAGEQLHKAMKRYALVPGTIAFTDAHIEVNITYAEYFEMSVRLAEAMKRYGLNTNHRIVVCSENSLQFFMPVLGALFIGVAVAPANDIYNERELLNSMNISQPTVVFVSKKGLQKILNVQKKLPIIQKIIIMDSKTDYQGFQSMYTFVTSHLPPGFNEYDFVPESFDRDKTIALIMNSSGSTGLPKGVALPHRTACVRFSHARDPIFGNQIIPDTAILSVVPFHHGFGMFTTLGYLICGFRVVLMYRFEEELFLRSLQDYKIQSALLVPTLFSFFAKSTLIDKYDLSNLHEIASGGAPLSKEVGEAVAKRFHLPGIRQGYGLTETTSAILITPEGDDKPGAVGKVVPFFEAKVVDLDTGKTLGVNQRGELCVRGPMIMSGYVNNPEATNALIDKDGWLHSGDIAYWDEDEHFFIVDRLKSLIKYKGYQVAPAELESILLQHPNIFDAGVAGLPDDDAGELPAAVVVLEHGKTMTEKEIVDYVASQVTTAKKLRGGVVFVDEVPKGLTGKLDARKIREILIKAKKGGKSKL
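Purified 10nM P. pyralis luciferase with 10uM D-luciferin and 10uM ATP in 50mM Tris acetate pH 7.5, 10mM Mg acetate, 0.01% Tween-20, 0.05% BSA. qHTS titration; luminescence read by CCD imager.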
NPR1 antag: blocks ANP-stimulated signaling of human Npr1 receptor. 76,000 compounds, 1.6% hits. P16066. Potency, µM (series often up to 46.3 µM), inactives show at the highest dose activity change, negative = inhibition, most hits filed as inhibitors. AID 1347048. HEK293 hNpr1 GloSensor cGMP, ANP-stimulated luminescence; calls by dose curve; note: nearly all actives have a fitted effect of over 60% in size
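HEK293 cells stably expressing human Npr1 and cGMP GloSensor pGS-40F, loaded 2 h with 2% GloSensor reagent, given compound 30 min at room temperature. Luminescence read before and 20 min after 0.1 nM hNppA.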
HEK293 viab: counter-screen for SNCA expression inhibitors: cell viability. HEK-293-SNCA-luc viability, GF-AFC fluorescence, 24 h. Potency, µM (titrated, usually from 57.1 µM), for inactives: top-dose activity change, negative = cytotoxicity, most hits filed as cytotoxic. 150,000 compounds, 0.12% hits. AID 1671193;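 note: 0% = DMSO-treated cells and -100% = medium-only wells without cells; nearly all actives have a fitted effect of over 30% in size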
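HEK-293-SNCA-luc cells (1500/well) plated 24 h, then exposed 24 h to a dilution series; GF-AFC added 30 min at 37C, fluorescence 405/540 nm; normalised to medium-only and DMSO wells, Hill fit.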
NIH3T3 tox: kills NIH 3T3 cells | NIH 3T3 viability, CellTiter-Glo ATP luminescence, 48-72 h | 94,000 compounds, 4.3% hits | Potency, µM (series often up to 96.7 µM), inactives show at the top dose activity change, negative = cytotoxicity, usual class: inhibitors | AID 1345082; note: nearly all actives have a fitted effect of over 55% in size
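Cytotoxicity was measured by CellTiter-Glo ATP luminescence after 48 or 72 h compound exposure at 37 °C. Mouse NIH 3T3 fibroblasts were seeded at 400 cells/well and dosed by 23 nL pin transfer.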
HEK293 tox: cytotoxic compounds in HEK 293 cells; HEK 293 viability, ATP luminescence (CellTiter-Glo), 48-72 h; Potency, µM (top dose mostly 115 µM), inactives show top-dose activity change, negative = cytotoxicity, hits mostly inhibitors; 94,000 compounds, 6.6% hits; note: nearly all actives have a fitted effect of over 60% in size
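ATP-coupled CellTiter-Glo luminescence served as viability read-out, recorded 10 min after reagent addition at room temperature. HEK 293 cells, 250 cells/well, had been incubated with pintool-transferred compound for 48 or 72 hr at 37 degree Celsius.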
* = called active by the depositor; i = inactive; ? = inconclusive; nt = no result given; [ ] = remark or other dose. An excerpt weighted towards active compounds, which were near 7.4% of everything screened. Unless noted, calls come from the whole dose curve; as a rule, active = well fitted curve in the direction sought with a large enough effect; inconclusive = small, poorly fitted or top-dose-only effect, or another doubt; inactive = no such curve, though single readings can be large; an effect the other way counts as inactive or inconclusive. Unless noted, % is set by controls: 0 for no effect and ±100 for the full control effect; potency is the fitted concentration of half-maximal effect.

SMILES | SNCA expr inh | FLuc inh | NPR1 antag | HEK293 viab | NIH3T3 tox | HEK293 tox
CN(C)c1ccc2ncc(Nc3cc(F)cc(N4CCOCC4)c3)n2n1 | -4%[87.6 µM] | ? | 2%[70.6 µM] | 2%[87.6 µM] | ? | ?
Cc1nn(-c2ccccc2)c2c1C(C)N(CC1CN(Cc3ccc(C(F)(F)F)cc3)C1)C2=O (stereo not given) | nt | nt | nt | nt | 40µM* | 32µM*
C[C@@H]1C[C@@H](O)[C@@]23CO[C@@H](O)[C@@H]2CCC[C@@H]3[C@@]12C[C@@H](c1ccoc1)OC2=O | nt | nt | nt | -23% | nt | nt
CC(C)C(=O)N(Cc1ccccc1)S(=O)(=O)c1ccc2c(c1)oc(=O)n2C | -18% | nt | nt | 7% | nt | nt
CC[C@H]1CN(S(=O)(=O)c2c(C)noc2C)CC[C@H]1CC(=O)NCc1cccnc1 | 2%[87.6 µM] | i | 5%[70.6 µM] | 0%[87.6 µM] | -28%[174 µM] | -21%[172 µM]
O=C(c1ccc2c(c1)OCO2)N1CCC(Cc2nc(-c3ccccc3)no2)CC1 | 7% | ? | 4µM* | -3% | ? | 10µM*
COc1ccc(N2CCN(c3nc(C(=O)NCc4ccc(F)cc4F)cs3)CC2)cc1 | -7% | i | ? | -24% | ? | 35µM*
COCCc1noc(-c2nc(-c3ccccc3)no2)n1 | 28% | 20µM* | -5% | -4% | -10% | -24%
Cc1cnc(CC2CCN(C(=O)Nc3ccc4c(c3)OCCO4)C2)n1C1CC1 (stereo not given) | 3% | nt | nt | -3% | -17% | -3%
c1ccc(-c2ccc3ncc(Nc4cccnc4)n3n2)cc1 | 7%[87.6 µM] | i | -7%[70.6 µM] | 4%[87.6 µM] | ? | ?
Cc1cccc(CC(=O)N2CCC(Cc3nc(C(C)C)no3)CC2)c1 | 25% | i | 4% | -21% | ? | -30%
COC(=O)[C@@H]1Cc2ncn(Cc3ccc(Cl)cc3)c2CN1CCCc1ccccc1 | ? | i | ? | ? | -95%[138 µM] | 25µM*
O=C(NCCn1cccc1-c1nc(-c2ccc3c(c2)OCO3)no1)c1ccc2c(c1)OCO2 | 104% | 10µM* | -17% | -24% | -8% | -7%
O=C1CCCN1CCc1nc(C2CCOC2)nn1-c1cccnc1 (stereo not given) | 26% | i | -2% | 8% | i | i
CC(C)(C)C1CCC2(CC1)NC(=O)N(CC(=O)Nc1ccc(F)cc1F)C2=O (stereo not given) | 3% | i | -7% | 0% | -42% | ?
O=C(COc1ccccc1)NC1CCN(c2cc(-c3ccccc3)[nH]n2)CC1 | 5% | i | -30% | 11% | ? | ?
CCOc1cc(=O)n2c(c1C(=O)Nc1ccc3c(c1)OCCO3)CCCCC2 | -3% | 40µM* | -19% | -6% | -3% | -24%
NC(=O)[C@H](Cc1cccs1)NC(=O)C1=C[C@@H](NC(=O)NC2CCCCC2)[C@@H](O)[C@H](O)C1 | -6% | i | -6% | -1% | -3% | i
c1ccc(CN2CCNc3cnc(-c4ccc(N5CCOCC5)cc4)cc3C2)cc1 | ? | 20µM* | 28µM* | ? | ? | 50µM*
Clc1cccc(-c2cnc([C@@H]3COCCN3C3CCCCC3)[nH]2)c1 | 10%[87.6 µM] | i | -2%[70.6 µM] | -7%[87.6 µM] | ? | 79µM*
CC(C)(C)CNc1ccc(C(=O)N2CCC(CN3CCCC3=O)CC2)cn1 | -28% | i | 5% | 9% | -8% | -11%
O=C(c1cc2n(n1)CC(c1ccc(Cl)cc1)OC2)N1CCN(c2ccc(F)cc2)CC1 (stereo not given) | -12% | i | ? | -4% | ? | 40µM*
Cc1noc(-c2ccc(OC3CN(C(=O)NCC(C)C)C3)cc2)n1 | -2% | i | ? | -2% | ? | ?
COc1ncccc1-c1nccc2c(=O)cc(N3CCOCC3)oc12 | 8%[87.6 µM] | i | -4%[70.6 µM] | -6%[87.6 µM] | 50µM* | ?
COc1cccc(-c2cc(C3CCN(C(=O)Nc4ccccc4OC)CC3)[nH]n2)c1 | 7% | i | -15% | -1% | ? | 32µM*
SMILES | SNCA expr inh | FLuc inh | NPR1 antag | HEK293 viab | NIH3T3 tox | HEK293 tox
O=C(Nc1cccc(C(F)(F)F)c1)c1nc2c(o1)CCN(Cc1nccs1)CC2 | 7%[87.6 µM] | 16µM* | 35µM* | -8%[87.6 µM] | ? | ?
O=C(C1CC=CCC1)N1CCc2[nH]nc(-c3ccc(C(F)(F)F)cc3)c2C1 (stereo not given) | -8% | i | -6% | -3% | ? | 25µM*
COc1ccc(Cl)cc1C(=O)N1CCCN(c2cc(-c3ccc(F)cc3)[nH]n2)CC1 | -5% | i | -29% | -25% | ? | ?
COc1ccccc1CN1CCC2(CC1)CC(O)CCO2 (stereo not given) | 5% | i | -17% | -8% | -3% | -3%
COC1CCC(C(=O)N2CCCn3nc(C)c(-c4ccccc4-c4ccccc4)c32)CC1 (stereo not given) | ? | i | 2%[70.6 µM] | -12%[87.6 µM] | ? | ?
CCn1cc(S(=O)(=O)N2CCCCC2c2nc(CCOc3ccc(F)cc3)no2)cn1 (stereo not given) | ? | i | -19% | -29% | ? | 45µM*
COc1ccc(-c2[nH]nc3ncc(-c4ccccc4F)nc23)cc1F | ? | i | -16%[70.6 µM] | -1%[87.6 µM] | 50µM* | ?
CCc1ccc(C(=O)N2c3ccccc3CC2c2nc(C3CC3)no2)cc1 (stereo not given) | -8% | i | ? | ? | ? | ?
CC1(C)C(=O)N(CCOc2ccccc2)[C@H]2CN(Cc3ccc4c(c3)CCO4)C[C@H]2[S+]1(=O)[O-] | -28% | i | -14% | -17% | ? | ?
COc1ccc(OCc2nc(C)c(CCO)c(=O)n2CC(=O)Nc2cc(OC)cc(OC)c2)cc1 | 12% | i | 3% | -1% | -17% | i
O=C(Nc1cccc(Cl)c1)C1CN(C2CCCC2)C(=O)N1 (stereo not given) | -29%[87.6 µM] | nt | nt | 1%[12.5 µM] | ? | ?
COc1ccc2ccccc2c1CCNC(=O)CC1C(=O)NCCN1C(C)C (stereo not given) | -9% | i | -5% | -12% | -7% | -12%
COc1ccccc1N1CCN([C@@H]2[C@H](O)[C@H](CO)O[C@@H]2CNC(=O)Nc2ccccc2)CC1 | 10% | i | 8% | -5% | i | 2%
COc1ccccc1Nc1ncc2c(n1)CN(C(=O)c1cc3ccccc3n1C)CCN2 | -12%[87.6 µM] | i | -17%[70.6 µM] | -4%[87.6 µM] | ? | 71µM*
COC(=O)NC1CCCN(Cc2ccc(-c3cc(C)cc(C)c3)cc2)C1 (stereo not given) | -14%[87.6 µM] | nt | nt | -18%[87.6 µM] | 45µM* | 40µM*
C[C@H]1CCCN1C(=O)c1nnc(COc2ccc(F)c(F)c2)n1-c1cccnc1 | 22%[87.6 µM] | i | -5%[70.6 µM] | -5%[87.6 µM] | 25µM* | ?
COC1CCN(C(=O)c2coc(COc3ccc(F)cc3Cl)n2)CC1 | 43% | i | 4% | -6% | ? | -2%
O=C(NCCc1ccccc1F)c1ccc2nnc(-c3cccc(C(F)(F)F)c3)n2c1 | 110% | nt | nt | -10% | 35µM* | ?
CCCNC(=O)N1CCCCCCNC(=O)[C@@H]2CCCC[C@@H]21 | 17% | i | -1% | -9% | -4% | -2%
